A word on the inhibition: it is the drop in the measured response relative to a control, in per cent.

The campaign covered roughly 7,700 compounds. About 15 (0.2%) were called active. Inconclusive results (about 6%) are left out. The sample holds actives, similar compounds and a random draw of the others, so the mix is not that of the screen. A number with no mark means an inactive call.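 How the source made its calls: active means more than half of replicate wells with inhibition above about 18% (limit read from the data, passing the limit was not always enough); inconclusive means exactly half of replicate wells above that limit; inactive means fewer than half of replicates above it.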

For 49 compounds, inhibition results are on record in PubChem BioAssay AID434961 (Broad Institute, 2010).

The target in this test is Regulator of chromosome condensation (Homo sapiens) + GTP-binding nuclear protein Ran (Homo sapiens) + Importin subunit beta-1 (Homo sapiens) (UniProt P18754+P62826+Q14974). As to the kind of experiment: inhibitors of Ran–importin-beta complex formation, primary screen, biochemical, CFP-Ran/YFP-importin-beta FRET, RCC1, cell-free (AID 434961).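 Further: 0% = DMSO wells and 100% inhibition = RanGDP control wells on each plate.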 The following applies: hits give high values, concentration not given here.
As for `C[C@H]1CN([C@@H](C)CO)C(=O)Cc2cc(NS(=O)(=O)c3ccccc3)ccc2O[C@@H]1CN(C)Cc1ccc2c(c1)OCO2`, the inhibition is 0.885%. Take `C[C@@H]1CN([C@H](C)CO)C(=O)c2cc(NS(=O)(=O)c3cn(C)cn3)ccc2O[C@H]1CN(C)C(=O)Nc1ccc(F)cc1`: the inhibition was 9.51%. As for `C[C@H](CO)N1C[C@H](C)[C@H](CN(C)C(=O)Nc2cccc3ccccc23)OCCCC[C@H](C)Oc2ccc(NC(=O)c3ccncc3)cc2C1=O`, the inhibition was 0.239%. In the case of `C[C@H](CO)N1C[C@H](C)[C@H](CN(C)Cc2ccc3c(c2)OCO3)Oc2ccc(NC(=O)CCC(F)(F)F)cc2CC1=O`, the inhibition is 0.912%. Consider `C[C@@H]1CN([C@@H](C)CO)C(=O)c2cc(NS(C)(=O)=O)ccc2O[C@@H](C)CCCCO[C@@H]1CN(C)C(=O)Cc1ccccc1`, for which the inhibition was -3.41%. For `C[C@@H]1CN([C@@H](C)CO)C(=O)c2cc(NC(=O)CCCN(C)C)ccc2O[C@@H](C)CCCCO[C@H]1CN(C)Cc1ccc2c(c1)OCO2` the value was 7.22%. As for `C[C@H]1CN([C@@H](C)CO)C(=O)c2cc(NC(=O)C3CC3)ccc2O[C@@H]1CN(C)Cc1ccc(Cl)c(Cl)c1`, the inhibition is -5.2%. For `Cc1noc(C)c1NC(=O)N(C)C[C@H]1Oc2ccc(N(C)C)cc2CC(=O)N([C@@H](C)CO)C[C@H]1C` the value was -0.258%.

In the case of `Cc1noc(C)c1NC(=O)N(C)C[C@@H]1Oc2ccc(NC(=O)Nc3cccc4ccccc34)cc2C(=O)N([C@H](C)CO)C[C@H]1C`, the inhibition was -0.0777%. Regarding `C[C@@H]1CN([C@H](C)CO)C(=O)c2cc(NC(=O)Cc3ccccc3)ccc2O[C@@H]1CN(C)C(=O)NC1CCCCC1`, the inhibition was 1.32%. For `C[C@@H]1CCCCO[C@@H](CN(C)Cc2ccccc2)[C@@H](C)CN([C@H](C)CO)C(=O)c2cc(N(C)C)ccc2O1` the value was -4.07%; for `C[C@@H]1CCCCO[C@@H](CN(C)C(=O)CCC(F)(F)F)[C@@H](C)CN([C@@H](C)CO)C(=O)c2cc(NS(=O)(=O)c3cccs3)ccc2O1`, 5.99%. For `COc1ccc(S(=O)(=O)Nc2ccc3c(c2)C(=O)N([C@@H](C)CO)C[C@@H](C)[C@@H](CN(C)S(=O)(=O)c2cccs2)O3)cc1` the value was -0.91%; for `C[C@@H]1CN([C@@H](C)CO)C(=O)Cc2cc(NC(=O)c3ccncc3)ccc2O[C@@H]1CN(C)C(=O)Nc1cccc2ccccc12`, 2.94%. Regarding `C[C@H](CO)N1C[C@H](C)[C@H](CN(C)C(=O)c2ccccc2)OCc2cnnn2CCCC1=O`, the inhibition was 3.45%. In the case of `C[C@@H]1CN([C@H](C)CO)C(=O)c2cccc(NS(=O)(=O)c3cn(C)cn3)c2O[C@H]1CN(C)C`, the inhibition was -0.231%. As to `C[C@@H]1CN([C@@H](C)CO)C(=O)c2cccc(NC(=O)c3ccncc3)c2O[C@H]1CN(C)S(=O)(=O)c1cccs1`, the inhibition is 0.118%. As for `C[C@@H]1CCCCO[C@H](CN(C)C)[C@H](C)CN([C@H](C)CO)C(=O)c2cc(NC(=O)Nc3ccc4c(c3)OCO4)ccc2O1`, the inhibition was 7.53%. Under `Cc1noc(C)c1NC(=O)N(C)C[C@H]1Oc2ccc(NC(=O)Cc3ccccc3)cc2C(=O)N([C@H](C)CO)C[C@H]1C` stands 4.11%. For `COc1ccc(CN(C)C[C@H]2Oc3ccc(NC(=O)Nc4ccc(C(F)(F)F)cc4)cc3C(=O)N([C@@H](C)CO)C[C@H]2C)cc1`, the inhibition was 31.1% (active). For `CC(C)NC(=O)N(C)C[C@@H]1Oc2c(NC(=O)C3CCOCC3)cccc2C(=O)N([C@H](C)CO)C[C@H]1C`, the inhibition is -0.0599%. Regarding `CC(C)NC(=O)N(C)C[C@H]1Oc2ccc(NC(=O)CCC(F)(F)F)cc2C(=O)N([C@H](C)CO)C[C@@H]1C`, the inhibition was -4.13%. Turning to `C[C@@H]1CN([C@H](C)CO)C(=O)c2cc(NS(=O)(=O)c3cn(C)cn3)ccc2O[C@@H](C)CCCCO[C@@H]1CN(C)C`, the inhibition is -0.00982%. Turning to `Cc1cc(C(=O)Nc2cccc3c2O[C@@H](CN(C)CC2CC2)[C@@H](C)CN([C@@H](C)CO)C3=O)n(C)n1`, the inhibition is -1.14%.

For the compound `COc1ccc(CN(C)C[C@@H]2Oc3c(NS(=O)(=O)c4cn(C)cn4)cccc3C(=O)N([C@H](C)CO)C[C@@H]2C)cc1`, the inhibition is -1.87%. For the compound `C[C@H]1CN([C@@H](C)CO)C(=O)Cc2cc(NC(=O)Cc3ccccc3)ccc2O[C@@H]1CN(C)S(=O)(=O)c1cccs1`, the inhibition is -0.944%. Under `C[C@@H]1CCCCO[C@@H](CN(C)S(C)(=O)=O)[C@H](C)CN([C@H](C)CO)C(=O)c2cc(NS(=O)(=O)c3ccccc3)ccc2O1` stands -0.778%. As to `C[C@@H]1CN([C@H](C)CO)C(=O)Cc2cc(N(C)C)ccc2O[C@H]1CN(C)Cc1ccc(C(F)(F)F)cc1`, the inhibition was -0.721%.

Regarding `C[C@H]1CN([C@@H](C)CO)C(=O)c2cccc(NS(=O)(=O)c3cn(C)cn3)c2O[C@@H]1CN(C)CC1CC1`, the inhibition is -0.875%.

In the case of `C[C@H](CO)N1C[C@H](C)[C@@H](CN(C)Cc2ccc(C(=O)O)cc2)Oc2ccc(NC(=O)NC3CCCCC3)cc2C1=O`, the inhibition is -0.0517%. Regarding `COc1ccc(S(=O)(=O)Nc2cccc3c2O[C@H](CN(C)Cc2ccc4c(c2)OCO4)[C@@H](C)CN([C@@H](C)CO)C3=O)cc1`, the inhibition was 1.75%.

Consider `C[C@H]1CCCCO[C@@H](CN(C)C(=O)Cc2ccccc2)[C@@H](C)CN([C@@H](C)CO)C(=O)c2cc(NS(C)(=O)=O)ccc2O1`, for which the inhibition was 3.79%. For `Cc1noc(C)c1NC(=O)N(C)C[C@@H]1Oc2ccc(NC(=O)Cc3ccccc3)cc2C(=O)N([C@@H](C)CO)C[C@H]1C` the value was 6.07%; for `C[C@H](CO)N1C[C@H](C)[C@@H](CN(C)C(=O)NC2CCCCC2)Oc2ccc(N(C)C)cc2C1=O`, 3.39%. For the compound `COc1ccccc1CN(C)C[C@H]1OCc2cn(nn2)CCCC(=O)N([C@H](C)CO)C[C@H]1C`, the inhibition was 3.38%. For `C[C@H]1CN([C@@H](C)CO)C(=O)CCCn2nncc2CO[C@H]1CN(C)C(=O)Nc1ccccc1F` the value was 0.229%. Consider `Cc1noc(C)c1NC(=O)N(C)C[C@@H]1Oc2c(NC(=O)c3ccc(-c4nccs4)cc3)cccc2C(=O)N([C@@H](C)CO)C[C@@H]1C`, for which the inhibition is -3.18%. Turning to `C[C@@H]1CN([C@H](C)CO)C(=O)CCCn2cc(nn2)CO[C@H]1CN(C)C(=O)Nc1cccc2ccccc12`, the inhibition was -3.4%. `C[C@@H]1CN([C@@H](C)CO)C(=O)Cc2cc(NS(=O)(=O)c3cn(C)cn3)ccc2O[C@@H]1CN(C)C(=O)Nc1ccc(F)cc1`: the inhibition was -4.41%. As to `C[C@@H]1CCCCO[C@H](CN(C)C(=O)Nc2ccccc2)[C@@H](C)CN([C@@H](C)CO)C(=O)c2cc(NC(=O)CCCN(C)C)ccc2O1`, the inhibition is -3.05%.

In the case of `C[C@@H]1CN([C@@H](C)CO)C(=O)Cc2cc(NC(=O)Nc3ccc(C(F)(F)F)cc3)ccc2O[C@@H]1CN(C)C(=O)NC1CCCCC1`, the inhibition was 1.62%. For `C[C@@H]1CN([C@H](C)CO)C(=O)Cc2cc(NC(=O)Cc3ccccc3)ccc2O[C@@H]1CN(C)S(=O)(=O)c1cccs1` the value was -2.73%. As to `COc1ccc(S(=O)(=O)Nc2ccc3c(c2)CC(=O)N([C@H](C)CO)C[C@H](C)[C@H](CN(C)S(=O)(=O)c2cn(C)cn2)O3)cc1`, the inhibition is 5.44%.

For `C[C@H](CO)N1C[C@H](C)[C@H](CN(C)C(=O)c2ccncc2)OCCCC[C@H](C)Oc2ccc(NS(=O)(=O)c3ccccc3)cc2C1=O`, the inhibition is -1.72%. As to `C[C@@H]1CN([C@H](C)CO)C(=O)c2cccc(NC(=O)c3ccc(-c4nccs4)cc3)c2O[C@@H]1CN(C)C(=O)Nc1ccccc1`, the inhibition was -1.55%.

As for `CNC[C@@H]1Oc2ccc(NC(=O)CCC(F)(F)F)cc2C(=O)N([C@@H](C)CO)C[C@H]1C`, the inhibition is 2.65%.

For `COc1ccc(CN(C)C[C@H]2Oc3ccc(NC(=O)Nc4ccc(C(F)(F)F)cc4)cc3C(=O)N([C@H](C)CO)C[C@H]2C)cc1`, the inhibition is -1.47%. On to `COc1ccc(S(=O)(=O)N(C)C[C@H]2Oc3c(NC(=O)C4CC4)cccc3C(=O)N([C@@H](C)CO)C[C@@H]2C)cc1`, for which the inhibition is -1.54%.

Regarding `COc1ccc(S(=O)(=O)N(C)C[C@@H]2Oc3ccc(NS(=O)(=O)c4ccc(Cl)cc4)cc3C(=O)N([C@H](C)CO)C[C@@H]2C)cc1`, the inhibition was 1.93%.
